# High-throughput results (PubChem)
# This is a sample that favours compounds with a hit; in the whole collection about 10% have one here.
# G9a inh = blocks human histone lysine methyltransferase G9a. Q96KQ7. G9a H3K9 monomethylation, AlphaScreen, 2 h. 8.8% of 350,000 active. Potency, µM (highest dose often 102 µM), for the others: at the top dose activity, negative = inhibition, most hits filed as inhibitors; also: potency is read from the fitted curve at half-maximal effect; % is scaled to controls: 0 for no effect and ±100 for the full control effect; nearly all actives have a fitted effect of over 75% in size
#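 Readings reflect AlphaScreen signal from monomethyl-H3K9 antibody detection. HMT at 20 nM; substrate b-H3K9 500 nM; cofactor SAM 20 uM; 2 h RT reaction; compounds tested as titrations in qHTS with 15 min preincubation.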
# JMJD2A Tudor = blocks the human JMJD2A Tudor domain; O75164; AlphaScreen JMJD2A-Tudor / H3K4me3 peptide binding; Potency, µM (top dose mostly 114 µM), for inactives: at the highest dose activity change, negative = inhibition, usual class: inhibitors; 4.4% of 390,000 active; also: potency is read from the fitted curve at half-maximal effect; % is scaled to controls: 0 for no effect and ±100 for the full control effect; nearly all actives have a fitted effect of over 50% in size
# HP1b chromo inh = blocks HP1-beta chromodomain binding to methylated histone tails. P83916. AlphaScreen HP1-beta / biotin-H3K9me3 peptide binding. Potency, µM (titrated, usually from 114 µM), for inactives: top-dose activity change, negative = inhibition, most hits filed as inhibitors. 0.56% of 390,000 active; also: potency is read from the fitted curve at half-maximal effect; nearly all actives have a fitted effect of over 70% in size
#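 HP1-beta protein (50 nM final) preincubated 30 min at room temperature with biotinylated H3(1-18)K9me3 peptide (50 nM) in PBS pH 7.4, 0.01% Tween-20, then compound added for 30 min. AlphaScreen streptavidin donor/nickel chelate acceptor beads (10 ug/mL final), 30 min dark, luminescence read.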
# Six1-Eya2 blk = inhibitors of human Six1/Eya2 interaction; activity change, % (test concentration not listed); AlphaScreen GST-Six1/His-Eya2 binding, biochemical; hits give low values; 0.56% of 360,000 active; in the data active = activity change below about -65%; inconclusive = mostly about -30% to -63%; also: % is scaled to controls: 0 for no effect and ±100 for the full control effect
#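 Six1/Eya2 binding was read as AlphaScreen signal after compounds were pinned into GST-Six1 plus His-tagged Eya2 (5X stock 250/500 nM) in pH 8.0 Tris/NaCl/TCEP buffer, beads added, then incubated 1 h, 37 C, dark.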
# BAZ2B block = blocks human BAZ2B; Q9UIF8; AlphaScreen BAZ2B-H3K14Ac peptide displacement; Potency, µM (top dose mostly 114 µM), without a hit: top-dose activity change, negative = inhibition, most hits filed as inhibitors; 4.4% of 360,000 active; also: potency is read from the fitted curve at half-maximal effect; % is scaled to controls: 0 for no effect and ±100 for the full control effect; nearly all actives have a fitted effect of over 60% in size
#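 In this displacement format the biotinylated H3(5-23) peptide acetylated at Lys14 serves as ligand at 50 nM, with BAZ2B at 50 nM in PBS pH 7.4 containing 0.01% Tween-20. Donor and acceptor beads are 10 ug/mL final.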
# CtBP-E1A inh = CtBP/E1A binding inhibition | AlphaScreen GST-E1A/His-CtBP binding, 1536-well; hits give low values | activity change, % (test concentration not listed) | 0.49% of 340,000 active | AID 651724; in the data active = activity change below about -65%; inconclusive = mostly about -30% to -63%; also: % is scaled to controls: 0 for no effect and ±100 for the full control effect
#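 GST-E1A and His-tagged CtBP (125 nM each as 5X stock) were preincubated with pin-transferred compound for 2 h at 37 °C in the dark, then glutathione donor and nickel acceptor beads were added for 1 h before AlphaScreen reading.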
# The depositor's hits bear a star; ? = inconclusive; / = no result given; [ ] = dose if it differs, or a comment. Unless noted, calls follow the shape of the dose curve; as a rule, active = well fitted inhibition curve with a large enough effect; inconclusive = small, poorly fitted or top-dose-only effect; inactive = no such curve, though single readings can be large or run the other way.
SMILES,G9a inh,JMJD2A Tudor,HP1b chromo inh,Six1-Eya2 blk,BAZ2B block,CtBP-E1A inh
Cn1ccc2cc(-c3csc(N4CCC(C(N)=O)CC4)n3)ccc21,-25.0%[12.7 µM],-7.1%,50.0%,/,50.1µM*,/
Cc1cc(N2CCN(C)CC2)nc2ccc(NC(=S)NCCC(C)C)cc12,50.1µM*,?,-3.9%,-10.8,?,/
O=C(N/N=C/c1ccncc1)c1cccc(NC(=O)c2ccc(Cl)cc2)c1,15.8µM*,-28.8%,?,-1.2,-4.3%,-4.2
CC1CCN(c2nn3c(=O)c(C(=O)NCCc4ccc(Cl)cc4)cnc3s2)CC1,0.0%[59 µM],-14.6%,-6.0%,/,3.0%,/
CCC1(C)NC(=O)N(CC(=O)Nc2sc3c(c2C(=O)OC)CCCCC3)C1=O (centres undefined),50.1µM*,?,-23.7%,-0.1,-26.4%,-21.2
CCN(CC)S(=O)(=O)c1ccc(NC(=O)CNC2CCCCC2)cc1,25.1µM*,5.62µM*,?,13.4,79.4µM*,/
Cc1nn(CCC(=O)NCc2ccc(Cl)cc2)c(=O)c2nn(-c3ccccc3)c(C)c12,-27.4%[59 µM],-3.8%,14.3%,/,-6.0%,/
O=C(O)c1cccc(NC(=O)c2cn(-c3ccccc3)nc2-c2ccncc2)c1,31.6µM*,-30.7%,?,-6.9,?,/
S=C(NCc1ccncc1)NC1CCCC1,50.1µM*,-9.8%,20.3%,4.7,-17.2%,12.4
Cc1cc(C(=O)c2ccccc2)c(NC(=O)CN2CCOCC2)s1,9.7%[59 µM],-9.7%,63.6%,-8.8,-17.3%,/
CC(=O)C1=C(O)C(=O)N(Cc2ccccc2)C1c1ccccc1F (centres undefined),?,-20.3%,26.2%,-6.3,-35.0%,0.0
Cc1cc(C(=O)c2ccccc2)cc(C)c1O,/,-3.4%,25.1%,-86.1*,/,-23.1
COc1ccc2nc(SCC(=O)Nc3cc(C)on3)[nH]c2c1,10.7%,-4.9%,24.6%,-1.7,-5.4%,-5.8
Fc1ccc(Cn2c(-c3cccc(Br)c3)nc3ccccc32)cc1,20.3%[59 µM],14.3%,79.3%,/,8.3%,/
COc1ccc(N2CCN(C(=O)COC(=O)CNC(=O)c3ccc(C)cc3)CC2)cc1,39.8µM*,-16.4%,6.3%,-4.8,0.4%,20.4
O=C(Cc1n[nH]c(=O)[nH]c1=O)N/N=C/c1c(O)ccc2ccccc12,24.1%,-31.2%,11.1%,-87.4*,-19.7%,-68.4*
COc1ccc(C(NC(=O)C(C)C)c2ccc3cccnc3c2O)cc1 (centres undefined),/,-26.0%,46.3%,-88.8*,44.7µM*,-93.4*
Nc1ccc(-c2nc3ccc(N)cc3[nH]2)cc1,-38.8%,56.2µM*,?,-4.2,?,/
CC1CN(c2ccc([N+](=O)[O-])nc2)CC(C)O1 (centres undefined),-6.1%,0.7%,17.1%,6.9,-9.0%,-12.1
COc1cc(CN(C(=O)COc2ccc(Br)cc2)c2ccccn2)cc(OC)c1OC,-7.7%[59 µM],-4.6%,33.6%,/,-9.2%,/
O=C(CCCN1C(=O)/C(=C/c2ccco2)SC1=S)Nc1cccc(C(=O)O)c1,/,?,?,-27.1,44.7µM*,-5.9
Cc1cc(C)n(CC(C)(O)c2ccccc2)n1 (centres undefined),18.7%[12.7 µM],-4.9%,38.5%,9.8,-6.6%,/
CCc1ccc(Cn2c(CNS(=O)(=O)c3ccc([N+](=O)[O-])cc3)nc3cccnc32)cc1,27.3%[59 µM],-7.7%,33.2%[57 µM],/,-1.0%,/
Cc1ccc(C)c(-n2c(N)c(C(N)=O)sc2=S)c1,?,-32.2%,-17.1%,-15.1,-4.8%,-0.4
O=C(Cn1c(=O)c2cccn2c2cccnc21)NCc1ccccc1F,4.1%[59 µM],-19.8%,15.3%,/,-3.3%,/
O=C(Nc1ccccc1Cc1ccccc1)C1CC(=O)N(c2ccc3c(c2)OCCO3)C1 (centres undefined),3.55µM*,?,-16.0%,-0.2,50.1µM*,-1.9
